# Measurements taken from PubChem BioAssay (NCATS).
# Unmarked numbers belong to inactive results. Records with an inconclusive call do not appear. Entries that show only a call come without a potency. Active and inactive are the calls of the source. Calls follow the shape of the dose curve; as a rule, active = well fitted curve in the direction sought with a large enough effect; inconclusive = small, poorly fitted or top-dose-only effect, or another doubt; inactive = no such curve, though single readings can be large; an effect the other way counts as inactive or inconclusive.
# What was measured:
# [1] = qHTS for small molecule inhibitors of Yes1 kinase: Counter Assay (AID 686950); settings: series mostly up to 76.9 µM;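 also: no kinase present so only ADP-Glo detection of a fixed ADP amount is tested; luminescence from ADP-Glo reporting ADP in a fixed ATP and ADP mixture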
# Outline: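 Luminescence read-out from ADP-Glo quantifies a fixed ADP amount (0.02 mM ADP with 0.08 mM ATP) after 60 min at room temperature; signal is normalized between DMSO wells with ATP/ADP and with 0.1 mM ATP alone.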
# [2] = qHTS Assay for Identifying Gametocytocidal Compounds (AID 743244); also: potency is read from the fitted curve at half-maximal effect;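 as to max response: actives lower the fluorescent signal which means gametocytes are killed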; settings: P. falciparum 3D7 stage III-V gametocytes, alamarBlue, 72 h; max response: stronger effect = lower value
# Outline: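 Using 20,000 stage III–V 3D7 gametocytes per well, compounds were incubated 72 h under 37 °C/5% CO2. Viability was then assessed by 24 h alamarBlue reduction, measured fluorometrically at 525/598 nm.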
compound,measurement,setting,value
COc1cc(=C2C=c3ccccc3=N2)[nH]c1=Cc1[nH]c(C)cc1C,outcome,[1],inactive
NC(=O)Nc1cc(-c2cccc(F)c2)sc1C(=O)N[C@H]1CCCNC1,outcome,[1],inactive
same,Potency,[2],18.7 µM (active)
Cc1ccc(C(=O)Nc2ccc(CN3CCN(C)CC3)c(C(F)(F)F)c2)cc1C#Cc1cnc2cccnn12,outcome,[1],inactive
CC(C)(C)c1cnc(CSc2cnc(NC(=O)C3CCNCC3)s2)o1,outcome,[1],inactive
same,Potency,[2],4.18 µM (active)
CNC(=O)c1cc(Oc2ccc(NC(=O)Nc3cc(C(C)(C)C)nn3-c3ccc4ncccc4c3)c(F)c2)ccn1,outcome,[1],inactive
COc1cc2c(Oc3ccc(NC(=O)C4(C(=O)Nc5ccc(F)cc5)CC4)cc3F)ccnc2cc1OCCCN1CCOCC1,outcome,[1],inactive
C[C@@]12O[C@@H](C[C@]1(O)CO)n1c3ccccc3c3c4c(c5c6ccccc6n2c5c31)CNC4=O,outcome,[1],inactive
COc1cc2c(Oc3ccc4[nH]c(C)cc4c3F)ncnc2cc1OCCCN1CCCC1,outcome,[1],inactive
same,Potency,[2],18.7 µM (active)
CC(C)=CCCC(C)=CCCC(C)=CCSc1ccccc1C(=O)O,outcome,[1],inactive
same,max response,[2],2.41%
COc1cc2c(Nc3ccc(NC(=O)c4ccccc4)cc3)ncnc2cc1OCCCN1CCOCC1,max response,[2],-17.9%
CC[C@H](CO)Nc1nc(NCc2ccccc2)c2ncn(C(C)C)c2n1,outcome,[1],inactive
CN(C)CC=CC(=O)Nc1cc2c(Nc3ccc(F)c(Cl)c3)ncnc2cc1O[C@H]1CCOC1,outcome,[1],inactive
Cn1cc(-c2[nH]c3cc(NC(=O)[C@H](N)C4CCCCC4)cc4c3c2C=NNC4=O)cn1,outcome,[1],inactive
same,Potency,[2],23.5 µM (active)
COc1cc(OC2CCN(C)CC2)ccc1Nc1ncc2c(n1)n(C1CCCC1)c(=O)n2C,outcome,[1],inactive
